# Experimental data taken from PubChem BioAssay (Tox21).
# Several values for one entry are separate records, joined by “and”; a condition that tells them apart may be missing. Equal values may be shown once. Results filed as inconclusive are left out. Where a call stands in place of a potency, no number is given. The source holds several records for some structures; these can differ, active in one and inactive in another. Activity calls are given as the source filed them. Unless noted, calls come from the whole dose curve; as a rule, active = well fitted curve in the direction sought with a large enough effect in the repeat runs; inconclusive = weak or mixed curves; inactive = no such curve, though single readings can be large; an effect the other way counts as inactive or inconclusive.
# Columns and labels:
# [1] = A CellTox Green Cytotoxicity Assay to monitor cytotoxicity in HEK293 cells - 32 hour (AID 1224881); note: nearly all actives have a fitted effect of over 40% in size
# How it was run: (§1)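 Cells (HEK293, 600/well) and dye reagent are dispensed together. After 5 h at 37 C, 23 nL compound is pinned in. Plates stay at 37 C for 40 h with fluorescence read at 0h, 8h, 16h, 24h, 32h and 40h.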
# [2] = A CellTox Green Cytotoxicity Assay to monitor cytotoxicity in HepG2 cells - 0 hour (AID 1224882); note: nearly all actives have a fitted effect of over 35% in size; note: potency is the fitted concentration of half-maximal effect
# How it was run: (§2)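 Cells and non-lytic dye reagent are dispensed together (600 HepG2 cells/well) and incubated 5 h before DMSO compound transfer. Kinetic fluorescence is then recorded in the same wells during 40 h at 37 C.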
# [3] = A CellTox Green Cytotoxicity Assay to monitor cytotoxicity in HepG2 cells - 32 hour (AID 1224883); note: nearly all actives have a fitted effect of over 50% in size; note: potency is the fitted concentration of half-maximal effect
# How it was run: as §2
# [4] = A CellTox Green Cytotoxicity Assay to monitor cytotoxicity in HEK293 cells - 8 hour (AID 1224884); note: nearly all actives have a fitted effect of over 35% in size
# How it was run: as §1
# [5] = qHTS RealTime-Glo MT Cell Viability Assay in HepG2 cells - 16 hour (AID 1224885); note: nearly all actives have a fitted effect of over 50% in size
# How it was run: (§3)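 Cells + NanoLuc/prosubstrate dispensed (600 cells/well) → 5 h at 37 C/5% CO2 → compounds in DMSO transferred → 40 h incubation at 37 C, luminescence read at 0, 8, 16, 24, 32, 40 h.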
# [6] = qHTS RealTime-Glo MT Cell Viability Assay in HEK293 cells - 24 hour (AID 1224886); note: top concentration of the series differs between compounds; nearly all actives have a fitted effect of over 50% in size
# How it was run: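 Tox21 10K qHTS, HEK293, 600 cells/well, RealTime-Glo reagent co-dispensed with cells; 5 h preincubation, compound by pintool, 37 C, luminescence at 0–40 h.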
# [7] = qHTS RealTime-Glo MT Cell Viability Assay in HEK293 cells - 8 hour (AID 1224887); note: top concentration of the series differs between compounds; nearly all actives have a fitted effect of over 50% in size
# How it was run: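 Real-time viability in HEK293: signal arises when living cells convert a prosubstrate for NanoLuc in the medium, so luminescence tracks viable cell number. Compound (23 nL, DMSO) added 5 h post-seeding; kinetic reads at 0–40 h, 37 C.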
# [8] = A CellTox Green Cytotoxicity Assay to monitor cytotoxicity in HEK293 cells - 16 hour (AID 1224888); note: nearly all actives have a fitted effect of over 35% in size
# How it was run: as §1
# [9] = qHTS RealTime-Glo MT Cell Viability Assay in HepG2 cells - 0 hour (AID 1224889); note: nearly all actives have a fitted effect of over 50% in size
# How it was run: as §3
# [10] = A CellTox Green Cytotoxicity Assay to monitor cytotoxicity in HepG2 cells - 8 hour (AID 1224890); note: nearly all actives have a fitted effect of over 45% in size; note: potency is the fitted concentration of half-maximal effect
# How it was run: as §2
# [11] = qHTS assay to identify small molecule antagonists of the estrogen receptor alpha (ER-alpha) signaling pathway using the BG1 cell line in the presence of 0.1 nM 17-beta-estradiol - cell viability counter screen (AID 1259241); note: nearly all actives have a fitted effect of over 40% in size
# How it was run: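 CellTiter-Fluor read (30 min, 37C) on ER-alpha/ERE-luc VM7Luc4E2 cells; 22 hr compound treatment; agonist 0.1 nM E2 final; same-well multiplex.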
# [12] = qHTS assay to identify small molecule antagonists of the androgen receptor (AR) signaling pathway using the MDA cell line in the presence of 0.5 nM R1881 - cell viability counter screen (AID 1259242); note: nearly all actives have a fitted effect of over 45% in size
# How it was run: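 Steps: plate MDA-kb2 cells, rest 5 hr at 37C without CO2; pin in compounds in DMSO; add R1881 to 0.5 nM final; incubate 16 hr; add CellTiter-Fluor, 30 min; read fluorescence.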
# [13] = target: Estrogen receptor (Homo sapiens) (UniProt P03372); test: qHTS assay to identify small molecule antagonists of the estrogen receptor alpha (ER-alpha) signaling pathway using the BG1 cell line in the presence of 0.1 nM 17-beta-estradiol (AID 1259244); note: nearly all actives have a fitted effect of over 50% in size
# How it was run: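 Antagonist mode: compounds in DMSO are pinned onto VM7Luc4E2 reporter cells, 0.1 nM final 17beta-estradiol is added, and after 22 h at 37C luciferase luminescence is measured with ONE-Glo.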
# [14] = qHTS assay to identify small molecule phospholipidosis (PLD) inducers (AID 1259344; active = well fitted curve in the direction sought with a large enough effect; an effect the other way counts as inactive or inconclusive; note: potency is the fitted concentration of half-maximal effect)
# How it was run: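 Cells (HepG2, 900 per well) attach for 4 h, receive LipidTOX Red and compound together, incubate 24 h at 37 C, are fixed 30 min with paraformaldehyde/Hoechst, then imaged at one site per well.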
# [15] = qHTS assay to identify small molecule HDAC inhibitors (AID 1259364);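 note: wild-type HCT-116 cells with endogenous class I/II HDAC activity; top concentration of the series differs between compounds; nearly all actives have a fitted effect of over 45% in size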
# How it was run: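 Cells (HCT-116, wild type) are seeded at 1,500 per well, incubated overnight, treated with compound in DMSO for 2 hr, then developed with HDAC-Glo I/II reagent for 30 min at room temperature.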
# [16] = qHTS assay to identify small molecule HDAC inhibitors - cell viability counter screen (AID 1259365)
# How it was run: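 To flag cytotoxic hits, 1,500 wild-type HCT-116 cells per well, plated the day before, receive test compounds for 2hr at 37 C before CellTiter-Glo reagent and a luminescence read.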
# [17] = qHTS assay to identify small molecule agonists of the sonic hedgehog signaling (Shh) pathway - cell viability counter screen (AID 1259366); note: nearly all actives have a fitted effect of over 50% in size; note: potency is the fitted concentration of half-maximal effect
# How it was run: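 Fluorescence from CellTiter-Fluor reports live cells in this counter screen. NIH/3T3-derived Gli1-Luc reporter cells receive test compounds for 24hr at 37C; reagent goes in at 23hr.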
# [18] = qHTS assay to identify small molecule antagonists of the sonic hedgehog signaling (Shh) pathway - cell viability counter screen (AID 1259367); note: nearly all actives have a fitted effect of over 55% in size; note: potency is the fitted concentration of half-maximal effect
# How it was run: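 Cytotoxicity was assessed in parallel with Shh reporter activity by measuring live-cell protease fluorescence (CellTiter-Fluor) in NIH/3T3 cells stably carrying Gli1-Luc, treated with compound under conditioned medium stimulation for 23 hr plus 1 hr reagent incubation.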
# [19] = qHTS assay to identify small molecule agonists of the sonic hedgehog signaling (Shh) pathway (AID 1259368; calls by dose curve;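 note: NIH/3T3-derived 3T3Gli1-Luc cells carrying a stable Gli1-driven firefly luciferase reporter; series mostly up to about 92 µM; nearly all actives have a fitted effect of over 15% in size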)
# How it was run: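 Cells of a mouse NIH/3T3 clone stably expressing luciferase under the Gli1 transcriptional response element are exposed to test chemicals for 24 hr at 37 C. Pathway activation is detected as a rise in luminescence.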
# [20] = target: Androgen receptor (Homo sapiens) (UniProt P10275); test: qHTS assay to identify small molecule antagonists of the androgen receptor (AR) signaling pathway using the MDA cell line in the presence of 0.5 nM R1881 (AID 1259243); note: nearly all actives have a fitted effect of over 50% in size; note: potency is the fitted concentration of half-maximal effect
# How it was run: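 Stably transfected MDA-kb2 cells express luciferase from an MMTV promoter bearing both AR and GR response elements. Compounds plus 0.5 nM R1881 (final) were incubated 16 hr at 37C without CO2, then luminescence measured.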
# Chain of Androgen receptor (Homo sapiens) (P10275 whole entry, looked up): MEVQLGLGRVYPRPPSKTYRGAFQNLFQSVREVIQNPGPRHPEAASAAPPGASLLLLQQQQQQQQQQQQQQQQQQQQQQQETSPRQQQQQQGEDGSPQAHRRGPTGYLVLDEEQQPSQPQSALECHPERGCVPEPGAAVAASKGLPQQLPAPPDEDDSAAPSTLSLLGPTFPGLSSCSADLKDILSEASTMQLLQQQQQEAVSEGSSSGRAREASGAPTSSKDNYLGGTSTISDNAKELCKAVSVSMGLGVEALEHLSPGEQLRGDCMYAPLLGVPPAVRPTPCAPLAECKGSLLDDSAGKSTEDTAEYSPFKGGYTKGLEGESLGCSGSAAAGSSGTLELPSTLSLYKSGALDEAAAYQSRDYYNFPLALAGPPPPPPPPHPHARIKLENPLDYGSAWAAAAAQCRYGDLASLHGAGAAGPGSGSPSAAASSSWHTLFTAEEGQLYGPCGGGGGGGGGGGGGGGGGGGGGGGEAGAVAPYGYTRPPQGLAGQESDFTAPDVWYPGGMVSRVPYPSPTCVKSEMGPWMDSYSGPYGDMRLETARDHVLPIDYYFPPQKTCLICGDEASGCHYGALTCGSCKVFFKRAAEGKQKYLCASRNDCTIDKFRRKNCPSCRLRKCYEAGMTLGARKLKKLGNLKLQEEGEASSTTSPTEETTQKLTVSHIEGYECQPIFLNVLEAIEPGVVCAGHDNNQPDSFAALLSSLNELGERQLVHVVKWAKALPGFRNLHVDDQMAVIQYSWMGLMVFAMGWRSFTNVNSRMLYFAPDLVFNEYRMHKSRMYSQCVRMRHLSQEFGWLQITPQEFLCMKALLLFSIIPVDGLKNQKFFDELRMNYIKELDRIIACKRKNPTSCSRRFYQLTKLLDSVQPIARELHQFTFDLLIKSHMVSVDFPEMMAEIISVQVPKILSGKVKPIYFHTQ
# Chain of Estrogen receptor (Homo sapiens) (P03372 whole entry, looked up): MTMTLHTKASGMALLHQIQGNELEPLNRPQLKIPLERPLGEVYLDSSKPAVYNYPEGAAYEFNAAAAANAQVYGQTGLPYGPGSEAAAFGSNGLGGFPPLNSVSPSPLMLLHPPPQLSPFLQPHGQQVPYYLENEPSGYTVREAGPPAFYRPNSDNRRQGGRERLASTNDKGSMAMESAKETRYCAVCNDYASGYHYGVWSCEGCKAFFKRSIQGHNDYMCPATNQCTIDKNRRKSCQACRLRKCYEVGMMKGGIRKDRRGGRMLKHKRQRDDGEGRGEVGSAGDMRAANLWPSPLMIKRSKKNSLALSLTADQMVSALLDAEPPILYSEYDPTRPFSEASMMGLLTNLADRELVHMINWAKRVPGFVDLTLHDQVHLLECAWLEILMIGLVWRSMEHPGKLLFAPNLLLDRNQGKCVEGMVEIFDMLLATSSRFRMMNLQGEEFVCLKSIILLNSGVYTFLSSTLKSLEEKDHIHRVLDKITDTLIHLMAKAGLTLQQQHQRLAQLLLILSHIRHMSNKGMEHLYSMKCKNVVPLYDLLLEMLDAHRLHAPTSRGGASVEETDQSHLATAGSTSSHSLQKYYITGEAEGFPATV
SMILES,Potency [1],Potency [2],Potency [3],Potency [4],outcome [5],outcome [6],outcome [7],Potency [8],outcome [9],Potency [10],outcome [11],outcome [12],Potency [13],Potency [14],Potency [15],outcome [16],Potency [17],Potency [18],outcome [19],Potency [20]
C[C@]12CC[C@H](O)CC1=CC[C@@H]1[C@@H]2CC[C@]2(C)C(=O)CC[C@@H]12,inactive,inactive,inactive,inactive,inactive,inactive,inactive,inactive,inactive,inactive,inactive,inactive,inactive,10 µM (active),inactive,inactive,inactive,inactive,inactive,
Nc1ccc(N)cc1,inactive,inactive,inactive,inactive,inactive,inactive,inactive,inactive,inactive,inactive,inactive,inactive,,inactive,inactive,inactive,61.4 µM (active) and inactive,61.4 µM (active) and 54.5 µM (active) and inactive,inactive,
CN(C)C(=O)C(c1ccccc1)c1ccccc1,inactive,inactive,inactive,inactive,inactive,inactive,inactive,inactive,inactive,inactive,inactive,inactive,,,inactive,inactive,inactive,inactive,inactive,
N#Cc1ccccn1,inactive,inactive,inactive,inactive,inactive,inactive,inactive,inactive,inactive,inactive,inactive,inactive,inactive,,inactive,inactive,inactive,inactive,inactive,
Cc1cccc(C)c1NC(=O)CN1CCCC1=O,inactive,inactive,inactive,inactive,inactive,inactive,inactive,inactive,inactive,inactive,inactive,inactive,inactive,inactive,inactive,inactive,inactive,inactive,inactive,
CC[N+](=O)[O-],inactive,inactive,inactive,inactive,inactive,inactive,inactive,inactive,inactive,inactive,inactive,inactive,,,inactive,inactive,inactive,inactive,inactive,
CC12CC1(C)C(=O)N(c1cc(Cl)cc(Cl)c1)C2=O (configuration not stated),inactive,inactive,inactive,inactive,inactive,inactive,inactive,inactive,inactive,inactive,inactive,inactive,,,inactive,inactive,inactive,inactive,inactive,1.21 µM (active) and 1.37 µM (active)
CSc1nnc(C(C)(C)C)c(=O)n1N,inactive,inactive,inactive,inactive,inactive,inactive,inactive,inactive,inactive,inactive,inactive,inactive,,,,inactive,inactive,inactive,inactive,
O=C(O)Cc1ccccc1,inactive,inactive,inactive,inactive,inactive,inactive,inactive,inactive,inactive,inactive,inactive,inactive,inactive,inactive,,inactive,inactive,inactive,inactive,
[N-]=[N+]=CC(=O)OC[C@H](N)C(=O)O,inactive,34.7 µM (active) and inactive,38.9 µM (active) and inactive,inactive,inactive,inactive,inactive,inactive,inactive,38.9 µM (active) and inactive,inactive,inactive,,inactive,inactive,inactive,inactive,inactive,inactive,
Nc1ncc([N+](=O)[O-])s1,inactive,inactive,inactive,inactive,inactive,inactive,inactive,inactive,inactive,inactive,inactive,inactive,inactive,,,inactive,inactive,inactive,inactive,
O=C(O)c1cc(Oc2ccc(C(F)(F)F)cc2Cl)ccc1[N+](=O)[O-],inactive,inactive,inactive,inactive,inactive,inactive,inactive,inactive,inactive,inactive,inactive,inactive,,inactive,inactive,inactive,inactive,inactive,inactive,
CCOC(=O)CC(SP(=O)(OC)OC)C(=O)OCC (configuration not stated),inactive,inactive,inactive,inactive,inactive,inactive,inactive,inactive,inactive,inactive,inactive,inactive,,,inactive,inactive,inactive,inactive,inactive,
Oc1ccc(Cl)cc1,inactive,inactive,inactive,inactive,inactive,inactive,inactive,inactive,inactive,inactive,inactive,inactive,,inactive,inactive,inactive,inactive,inactive,inactive,
c1ccc2c(c1)CCCC2,,inactive,inactive,inactive,inactive,inactive,inactive,inactive,inactive,inactive,inactive,inactive,inactive,,inactive,inactive,inactive,inactive,inactive,inactive
N#Cc1cccc(C#N)c1,inactive,inactive,,inactive,inactive,inactive,inactive,inactive,inactive,inactive,inactive,inactive,,,inactive,inactive,inactive,inactive,inactive,
